Screening data: PubChem, Broad Institute
ERAP1 HTS inh: blocks human ERAP1 aminopeptidase activity | inhibition, % at 10.7 µM | Q9NZ08 | actives 0.15% (n = 340,000) | recombinant ERAP1, Leu-AMC fluorescence, 60 min;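 active means mean replicate inhibition of at least 30%, or all replicates individually reaching that 30% level; inactive means mean below 30% and not every replicate reaching it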
DENV2 CPE rescue: protects cells from dengue virus 2 cytopathic effect. DENV2-infected cells, cytopathic effect rescue, plate reader. CPE inhibition, % at 9.99 µM. actives 1.7% (n = 350,000); in the data active means CPE inhibition above about 20%, passing the limit was not always enough; inconclusive means no clear call, values can overlap the other calls; tested in BHK-21 cells
FGF22 binding: FGF22 (human) thermal shift binding; Q9HCT0; recombinant FGF22 thermal shift, SYPRO orange fluorescence; percent of sucrose octasulfate shift, DMSO zero; activity (Tm shift, normalised), % at 9.99 µM; actives 1.5% (n = 340,000); AID 651658;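 active means mean Tm shift, scaled 0 neutral to 100 positive control, at about 1.3% or above, every replicate too, limit read from the data; inconclusive means no clear call, values can overlap the other calls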
Target sequence (Q9HCT0 whole entry, looked up): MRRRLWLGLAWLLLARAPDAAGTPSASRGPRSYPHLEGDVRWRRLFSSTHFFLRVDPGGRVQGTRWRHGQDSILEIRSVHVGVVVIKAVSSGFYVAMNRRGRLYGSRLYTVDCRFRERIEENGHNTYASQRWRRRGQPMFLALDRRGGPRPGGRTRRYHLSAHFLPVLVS
RAD52 anneal inh: inhibitors of human RAD52 DNA annealing. P43351. recombinant RAD52 DNA annealing, FRET fluorescence. inhibition, % at 18.7 µM. actives 0.46% (n = 360,000). AID 651710;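 active means every replicate showing at least 50% inhibition; inconclusive means mean inhibition at least 50% but not in every replicate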
Target sequence (P43351 whole entry, looked up): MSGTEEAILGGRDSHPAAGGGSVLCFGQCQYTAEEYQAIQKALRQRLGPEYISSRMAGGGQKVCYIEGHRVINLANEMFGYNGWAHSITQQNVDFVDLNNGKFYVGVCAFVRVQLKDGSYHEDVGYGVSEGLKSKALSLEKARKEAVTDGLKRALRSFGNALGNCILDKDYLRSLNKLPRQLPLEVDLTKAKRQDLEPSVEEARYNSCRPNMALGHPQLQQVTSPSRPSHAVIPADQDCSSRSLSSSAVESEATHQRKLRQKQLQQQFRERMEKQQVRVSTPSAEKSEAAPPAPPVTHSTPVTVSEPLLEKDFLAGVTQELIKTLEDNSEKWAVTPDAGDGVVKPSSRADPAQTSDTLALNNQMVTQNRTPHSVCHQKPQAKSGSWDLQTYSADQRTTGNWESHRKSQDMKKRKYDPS
AF4-AF9 inh: inhibitors of human MLL-AF4/AF9 interaction; AlphaScreen, biotin-AF4 peptide binding to FLAG-AF9; inhibition, % at 10 µM; actives 0.47% (n = 350,000); AID 651704; P42568;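 active means every replicate reaching a set inhibition limit, whatever the replicate mean, cut at about 25% in these data; inconclusive means mean inhibition reaches that limit but some replicates miss it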
RAD52 DNA ctr: DNA binding artifact in RAD52 counter-screen; AC50, µM; actives 8% (n = 1,000); Salmon sperm DNA/acridine orange FP displacement; shares compounds with RAD52 anneal inh;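 active means fitted half-maximal concentration for signal loss at or below twice the highest dose tested, in every separate run, actives reach about 64 µM in these data; inconclusive means runs disagree, or flat partial signal loss, or poor fit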
A number is an active result; n = inactive; u = inconclusive; x = no result given; ! = a repeat was not active. Compounds with a hit are over-represented: about 4% of the library has one in this group of screens.

SMILES | ERAP1 HTS inh | DENV2 CPE rescue | FGF22 binding | RAD52 anneal inh | AF4-AF9 inh | RAD52 DNA ctr
COc1ccc(NC(=O)Nc2ccc3c(c2)C(=O)N([C@@H](C)CO)C[C@@H](C)[C@H](CN(C)C(=O)Cc2ccccc2)OCCCC[C@H](C)O3)cc1 | n | n | n | n | n | x
CO[C@H](CN(C)Cc1cc(F)ccc1F)[C@H](C)CN([C@@H](C)CO)S(=O)(=O)c1ccc(F)cc1 | n | n | n | n | n | x
COc1ccc2c3c([nH]c2c1)[C@@H](CO)N(S(C)(=O)=O)CC31CN(C(=O)c2ccncc2)C1 | n | n | n | n | n | x
C[C@H](CO)N1C[C@H](C)[C@@H](CN(C)Cc2ccc(Cl)c(Cl)c2)OCCCC[C@H](C)Oc2ccc(NS(=O)(=O)c3cccs3)cc2C1=O | n | n | n | n | n | x
CC(=O)N1[C@@H](CO)[C@@H](c2ccccc2)[C@@H]1CN(C(=O)c1cccc(F)c1)C(C)C | n | n | n | n | n | x
CCN(CC)CCN(Cc1cc2cc3c(cc2[nH]c1=O)OCCO3)C(=S)NCCCN(C)C | n | n | n | 54 | n | n
CCOC(=O)N1CCN(c2cc(NCCO)c([N+](=O)[O-])c3nonc23)CC1 | n | n | n | n | n | x
CCCN(CCC)CCCNC(=S)Nc1ccc2nc(N3CCN(C)CC3)cc(C)c2c1 | n | n | n | 75.4 | n | n
O=C(Nc1ccccc1)N1CCCCN2[C@H](CO)[C@@H](c3ccc(-c4ccccc4F)cc3)[C@@H]2C1 | n | n | n | n | n | x
COc1ccc(C(=O)OCCc2sc[n+](CC(=O)c3ccccc3)c2C)cc1 | n | n | n | 73 | n | n
C/C=C/c1ccc([C@H]2[C@@H](CO)N(C(=O)c3cnccn3)C23CN(C(=O)CC)C3)cc1 | n | n | n | n | n | x
C[C@@H]1CN([C@@H](C)CO)C(=O)Cc2cc(N(C)C)ccc2O[C@@H]1CN(C)S(=O)(=O)c1ccccc1 | n | n | n | n | n | x
OC1CCCN(CC(O)COC(c2ccc(F)cc2)c2ccc(F)cc2)C1 (stereo not drawn) | n | n | n | n | n | x
CCN1CCN(Cc2ccc(NC(=O)c3cc(NC(=O)c4cncc(-c5cccs5)c4)cc(OC)c3)cc2C(F)(F)F)CC1 | n | n | n | 76 | n | n
CO[C@H]1CN(C)C(=O)c2ccc(NC(=O)C3CC3)cc2OC[C@H](C)N(Cc2ccc(F)cc2)C[C@@H]1C | n | n | n | n | n | x
C[C@H](CO)N1C[C@H](C)[C@@H](CN(C)S(=O)(=O)c2ccc(F)cc2)Oc2ccc(NC(=O)CCN3CCOCC3)cc2CC1=O | n | n | n | n | n | x
COc1cc2c(cc1OC)CN(c1nc(CN3CCCC3)nc3sc(C)c(C)c13)CC2 | n | n | n | 65 | n | n
O=c1ccn([C@@H]2O[C@H](CNCc3cccc4c3sc3ccccc34)[C@@H](O)[C@H]2O)c(=O)[nH]1 | n | n | n | 62 | n | n
CC(=O)OCC(=O)[C@@]1(O)CC[C@H]2[C@@H]3CCC4=CC(=O)CC[C@]4(C)[C@H]3[C@@H](O)C[C@@]21C | n | n | n | n | n | x
O=C(CCNS(=O)(=O)c1ccccc1C(F)(F)F)N1CCCCCCC1 | n | n | n | n | n | x
CN(CC(=O)Nc1ccc(S(=O)(=O)N2CCCC2)cc1)CC(=O)Nc1cccc(F)c1 | n | n | n | 58 | n | n
CC1(C(=O)NCc2ccccc2)Cc2c(-c3ccc(C(N)=O)cc3)ccnc2O1 (stereo not drawn) | n | n | n | n | n | x
CC(C)C1Cc2[nH]c(=S)[nH]c(=O)c2C(c2ccc(Cl)cc2)O1 (stereo not drawn) | n | n | n | n | n | x
Cc1cccc(C)c1OCC(=O)N/N=C/c1ccncc1 | n | n | n | n | n | x
C[C@H](CO)N1C[C@H](C)[C@@H](CN(C)S(=O)(=O)c2ccc(F)cc2)Oc2ccc(NS(=O)(=O)c3cccs3)cc2CC1=O | n | n | n | n | n | x
SMILES | ERAP1 HTS inh | DENV2 CPE rescue | FGF22 binding | RAD52 anneal inh | AF4-AF9 inh | RAD52 DNA ctr
COc1ccc(-c2c(-c3ccccc3)c(C(=O)C(=O)NCCCN(C)C)n3ccc4cc(OC)c(OC)cc4c23)cc1OC | n | n | n | 94 | 38 | n
CCCCCCCCCCOC(=O)Cn1c(COc2ccccc2)[n+](C)c2ccccc21 | 49 | n | n | 70 | u | n
OCCN1CCN(CCCN2c3ccccc3Sc3ccc(C(F)(F)F)cc32)CC1 | n | u | n | 55.9 | n | n
COc1ccc(-c2cc(NC=O)c3ncc(-c4cccc(C(=O)NCCN(C)C)c4)n3c2)c(OC)c1 | n | n | n | 57 | n | n
CN(C)c1ccc(/C=N/n2c(C3CCCCC3)n[nH]c2=S)cc1 | n | n | n | 97 | n | n
O=C(Nc1ccc(Nc2ccncc2)cc1)c1ccc(Nc2ccnc3ccc([N+](=O)[O-])cc23)cc1 | n | n | n | 94 | n | n
CC(C)C#Cc1cnc2c(c1)C(=O)N([C@H](C)CO)C[C@@H](C)[C@@H](CN(C)C(=O)c1ccccc1F)O2 | n | n | n | n | n | x
COc1ccc(OC)c2nc3c(C(=O)NCCN(C)C)cccc3nc12 | n | n | n | 104.6 | n | 4.71µM
C[C@H]1CN([C@@H](C)CO)C(=O)c2cccc(NC(=O)Nc3ccc(C(F)(F)F)cc3)c2O[C@H]1CN(C)C(=O)Nc1ccc(C(F)(F)F)cc1 | n | n | n | n | n | x
COc1cccc(S(=O)(=O)N[C@H]2CC[C@@H](CC(=O)NCc3ccc(Cl)cc3)O[C@H]2CO)c1 | n | n | n | n | n | x
CN1C(=O)c2cc(NC(=O)c3cnccn3)ccc2OC[C@@H]2O[C@H](CC(=O)O)CC[C@H]21 | n | n | n | n | n | x
COc1cc(C(=O)N[C@@H](C)C(=O)N2CCC3(CC2)NCCc2[nH]cnc23)cc(OC)c1OC | n | n | n | n | n | x
O=C(NCc1ccco1)C1CC(c2ccc(F)cc2)=NO1 (stereo not drawn) | x | n | n | n | n | x
COc1cc2sc3ccc(-c4ccc(CN5CCOCC5)cc4)cc3c(=O)c2cc1OC | n | x | n | 93 | n | n
CCCCN(CC)CCNC(=O)CCC(=O)Nc1ccc2nc(N3CCN(C)CC3)cc(C)c2c1 | n | n | n | 81.0 | n | n
CCCNC(=O)[C@@H]1[C@@H](CO)[C@@H]2Cn3c(cccc3=O)[C@H]1N2Cc1ccccc1 | n | n | n | n | n | x
CC(C)NC(=O)N[C@@H]1CC[C@@H](CC(=O)NCc2ccc(Oc3ccccc3)cc2)O[C@H]1CO | n | n | n | n | n | x
COc1cc2c(cc1OC)-c1cc3ccc(OC)c(OC)c3c[n+]1CC2 | n | n | n | 80 | n | n
CO[C@@H]1CN(C)C(=O)c2cc(NC(=O)C3CCC3)ccc2OC[C@@H](C)N(C)C[C@H]1C | x | n | n | n | n | x
COc1ccc(/C=C2/SC(=O)NC2=O)cc1 | n | n | x | n | n | x
Nc1cc(OCc2ccccc2)ccc1OCc1ccccc1 | n | n | n | n | n | x
COc1cc(-c2cnc3c(NC=O)cc(-c4cccc(C(=O)NCCN(C)C)c4)cn23)cc(OC)c1OC | n | n | n | 93 | n | n
